# From PubChem BioAssay AID1347048 (National Center for Advancing Translational Sciences (NCATS), 2019)
# About 1,200 (1.6%) of roughly 76,000 compounds were called active. Another 4% or so got no clear call; they are omitted. This excerpt belongs to a sample that is enriched for actives. Values without a mark were called inactive. Calls come from the whole dose curve.
# Target: Atrial natriuretic peptide receptor 1 (Homo sapiens) (UniProt P16066)
# Assay: Natriuretic polypeptide receptor (hNpr1) antagonism - Primary qHTS; note: nearly all actives have a fitted effect of over 60% in size
# Settings: HEK293 hNpr1 GloSensor cGMP, ANP-stimulated luminescence; series mostly up to 70.6 µM; activity change, negative = inhibition: at the top concentration
# From the text: Pruritus or itch, is an irritating skin sensation that creates a need to scratch, and ranges from mildly unpleasant and passing to acute and persistent sensations. […] Conventional treatments include topical anti-inflammatory agents, anti-histamines, and emollients, which are aimed at managing the itchy sensation and not the underlying disease. The treatment of pruritus remains a diagnostic and therapeutic challenge. Neurotransmission in the spinal cord from primary pruriceptors to second order neurons is a necessary step that eventually results in the sensation of itch. At this synapse, primary pruriceptors use the neuropeptide natriuretic polypeptide B (NppB) to activate its cognate receptor Natriuretic polypeptide receptor 1 (Npr1) on second order neurons. Inhibition of this step is a new potential strategy to inhibit acute and chronic itch. In order to identify small molecular compounds that can inhibit the Npr1 receptor we developed a high-throughput assay to probe inhibition of the receptor guanylate cyclase Npr1. The assay was designed taking advantage of Promega's GloSensor[TM] technology (Fan, F. et al. 2008). It involves the expression of a cyclic guanosine monophosphate (cGMP) biosensor, comprised of a firefly luciferase variant that was coupled to the cGMP binding domain of human phosphodiesterase 5A, and loading of cells with a cell-permeable luciferase substrate to monitor cGMP production by Npr1 in real time in live cells. In detail, we generated human embryonic kidney 293 cells stably expressing the human Npr1 and the cGMP GloSensor[TM] pGS-40F. Stimulating these cells with the Npr1 agonists human NppA or NppB, luciferase-induced light production could be detected in a dose-dependent manner. We also generated HEK293 cells stably expressing human Npr2 and pGS-40F and cells only expressing pGS-40F to conduct secondary counter screens. In these cells, NppC or sodium nitroprusside were used to stimulate Npr2 or soluble guanylate cyclase which is endogenously expressed in HEK293 cells, respectively. REFERENCE F. Fan, B. F. Binkowski, B. L. Butler, P. F. Stecha, M. K. Lewis, K. V. Wood, Novel genetically encoded biosensors using firefly luciferase. ACS Chem. Biol., 2008, 3: 346-351 .
# PROTOCOL TABLES (as described by Inglese J, Shamu CE and Guy RK. 2007) SEQUENCE No. (e.g., 1, 2, 3, etc.); […] (e.g., Cells, Incubation, Reagent, etc.); VALUE and DESCRIPTION. GLOSENSOR PROTOCOL 1. Cells. Seed 1500 HEK293 cGMP-sensor cells expressing hNpr1 per well in 4uL into Greiner 1536-well white/solid bottom high base, tissue culture-treated plates. 2. Incubation. Incubate plated cells at 37C in 5% CO2, 95% RH overnight. 3. Reagent. Add 1uL per well GloSensor reagent from Promega (2% final concentration) or CO2 independent media vehicle control to respective columns of Greiner 1536-well plates. 4. Incubation. Incubate plated cells at room temperature for 2 h, protect from light. 5. Compounds. Library compounds and A-71915 control added at 23 nL per well, transferred by Pin Tool. 6. Incubation. Incubate plated cells for 30 min. at room temperature, protect from light. 7. Detector. GloSensor baseline pre-read luminescence measured using CCD-based camera (Viewlux). 8. Compound. Add 1uL of hNppA peptide to 0.1 nM final concentration to stimulate hNpr1 or CO2 independent media as vehicle control. 9. Incubation. Incubate treated cells at room temperature for 20 min., protect from light. 10. Detector. GloSensor post-hNppA luminescence measured using CCD-based camera (Viewlux). NOTES (numbers refer to Sequence numbers above) 1. HEK293 cells expressing hNpr1 and GIP/pGS-40F grown to 85-95% confluence (48-72 h) in T175 culture flasks (CO2 independent media supplemented with 10% FBS, 1% Pen/Strep antibiotics and 1 ug/mL puromycin). Trypsinize and harvest cells from T175 culture flasks and filter through 40 um cell strainer. Cells counted with Invitrogen Countess (30,000,000 - 50,000,000 cells/flask). […]
# % is set by controls: 0 for no effect and ±100 for the full control effect; potency is the fitted concentration of half-maximal effect.
# Sequence of Atrial natriuretic peptide receptor 1 (Homo sapiens) (P16066 whole entry, looked up): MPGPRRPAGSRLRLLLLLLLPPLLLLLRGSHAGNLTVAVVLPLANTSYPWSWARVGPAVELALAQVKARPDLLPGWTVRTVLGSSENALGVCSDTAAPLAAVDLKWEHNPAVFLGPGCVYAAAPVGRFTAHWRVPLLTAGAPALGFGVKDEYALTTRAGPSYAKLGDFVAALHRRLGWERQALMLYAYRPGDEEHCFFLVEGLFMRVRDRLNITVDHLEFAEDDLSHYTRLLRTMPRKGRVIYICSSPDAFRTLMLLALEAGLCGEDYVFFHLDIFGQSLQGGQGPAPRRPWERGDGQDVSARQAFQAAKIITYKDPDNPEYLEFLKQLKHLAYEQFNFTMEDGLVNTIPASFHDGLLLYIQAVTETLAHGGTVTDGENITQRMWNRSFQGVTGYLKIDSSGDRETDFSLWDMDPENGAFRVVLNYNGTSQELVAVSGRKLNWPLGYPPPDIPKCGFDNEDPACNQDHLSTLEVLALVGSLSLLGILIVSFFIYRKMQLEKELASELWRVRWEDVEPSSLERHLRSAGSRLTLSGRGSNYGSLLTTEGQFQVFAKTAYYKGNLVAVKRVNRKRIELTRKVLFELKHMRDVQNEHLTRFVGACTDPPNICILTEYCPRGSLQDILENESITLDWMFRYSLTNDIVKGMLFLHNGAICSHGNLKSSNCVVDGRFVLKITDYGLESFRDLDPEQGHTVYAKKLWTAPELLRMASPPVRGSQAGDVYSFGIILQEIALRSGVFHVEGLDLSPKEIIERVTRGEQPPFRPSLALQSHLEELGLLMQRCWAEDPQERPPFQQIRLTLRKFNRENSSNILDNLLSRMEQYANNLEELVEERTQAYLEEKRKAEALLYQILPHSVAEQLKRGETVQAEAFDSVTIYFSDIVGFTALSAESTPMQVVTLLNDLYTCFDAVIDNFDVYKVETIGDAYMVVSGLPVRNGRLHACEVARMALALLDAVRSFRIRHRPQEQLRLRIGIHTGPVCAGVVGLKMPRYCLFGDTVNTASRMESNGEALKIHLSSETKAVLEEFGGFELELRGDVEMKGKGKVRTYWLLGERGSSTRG
Structure (SMILES),"activity change, negative = inhibition",Potency
O=C(NCc1ccccc1)[C@H]1CN2CCC1C[C@@H]2Cn1cc(-c2ccc(F)cc2)nn1 (stereo not given in full),-8.5%,
CCC(CC)c1cc([C@H]2CN3CC[C@H]2C[C@@H]3CNC(=O)NCc2ccccc2)nc(-c2ccncc2)n1,,11.2 µM (active)
Cc1nc(-c2ccccc2)cc([C@H]2CN3CC[C@H]2C[C@@H]3CNC2CCN(C)CC2)n1,-2.27%,
Cc1nc(-c2ccccc2)cc([C@H]2CN3CC[C@H]2C[C@@H]3CNC2CCOCC2)n1,3.49%,
COc1cc2c(cc1OCc1ccncc1)NC(=O)C21CCN(Cc2ccccn2)CC1,-3.28%,
COc1cc2c(cc1Oc1cccc(N(C)C)c1)NC(=O)C21CCN(Cc2ccccn2)CC1,,10 µM (active)
COc1cc2c(cc1OCc1ccccc1)NC(=O)C21CCN(CCC(C)C)CC1,-15.2%,
CCC(CC)c1cc([C@H]2CN3CC[C@H]2C[C@@H]3CNS(=O)(=O)c2ccccc2C#N)nc(-c2ccncc2)n1,-24.1% [at 46.3 µM],
COc1cc2c(cc1OCc1ccncc1)NC(=O)C21CCN(c2ncc(F)cn2)CC1,,20 µM (active)
CCCS(=O)(=O)NC[C@H]1C[C@@H]2CCN1C[C@@H]2c1cc(-c2ccccc2)nc(C)n1,1.77%,
COc1cc2c(cc1OCc1ccncc1)NC(=O)C21CCN(c2ncccn2)CC1,0.378%,
COc1cc2c(cc1Oc1ccccc1)NC(=O)C21CCN(c2ccnc(C)n2)CC1,-18.9%,
CN(Cc1ccccc1)C[C@H]1CN2CC[C@H]1C[C@@H]2CNC(=O)Nc1cccc(C#N)c1,4.8%,
COc1cc2c(cc1OCc1ccccc1)NC(=O)C21CCN(C(=O)C(C)C)CC1,-9.19%,
COc1ccc(C(=O)N2[C@H]3CC[C@@H]2c2cnc(-c4ccccc4)nc2C3)c(OC)c1,-30.3% [at 46.3 µM],
